Assay results from PubChem BioAssay.
Active and inactive are the calls of the source.

Assays:
[1] = binders of probe aFSTL3 on microarray, primary screen, stem cell growth factor project, biochemical, small-molecule microarray, fluorescence 635/667 (AID 1064); settings: higher = more signal;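 further: measures binding of the biotinylated anti-FSTL3 antibody to printed compounds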
[2] = binders from COS7 lysate, DM2A8 probe, primary screen, torsin A project, cell lysate, small-molecule microarray, fluorescence 635/667 (AID 1065); settings: higher = more signal, COS7 lysate expressing mutant human TOR1A
[3] = binders of probe aFGF2 on microarray, primary screen, stem cell growth factor project, biochemical, small-molecule microarray, fluorescence 635/667 (AID 1067); settings: higher = more signal;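 further: measures binding of biotinylated aFGF2 protein to printed compounds on slides; z-score merges feature fluorescence and signal-to-noise across triplicate slides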
[4] = binders of probe aFGF10 on microarray, primary screen, stem cell growth factor project, biochemical, small-molecule microarray, fluorescence 635/667 (AID 1071); settings: higher = more signal;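 further: score merges 667 nm spot intensity and signal to noise from triplicate slides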
[5] = target: Neurogenic locus notch homolog protein 2 (Homo sapiens) (UniProt Q04721); assay: Notch2 binders on small-molecule microarrays, primary screen, biochemical, small-molecule microarray, 635 nm fluorescence, stem cell growth factors (AID 1073); settings: Notch2 binding, higher = more signal
[6] = target: Pro-neuregulin-1, membrane-bound isoform (Homo sapiens) (UniProt Q02297); assay: NRG1 binders on small-molecule microarrays, primary screen, psychiatric disease protein project, biochemical, small-molecule microarray, fluorescence 635/667 (AID 1075); settings: NRG1 binding, 635 nm fluorescence, higher = more signal;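 further: score combines 667 nm spot fluorescence with signal to noise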
[7] = test system: Neuregulin-1 EGF-like domain; assay: binders of neuregulin-1 EGF-like domain, primary screen, biochemical, small-molecule microarray, 635 nm fluorescence (AID 1081); settings: small-molecule microarray binding, higher = more signal;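 further: binding of the protein to compounds printed on small-molecule microarray slides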
[8] = FRG1 promoter luciferase signal modulators, primary screen, FRG1 inhibition for FSHD, cell-based, C2C12 myotubes, firefly/Renilla luciferase, luminescence (AID 1084); settings: higher = more signal, called active from +8 up or from −8 down
[9] = binders of probe aFST on microarray, primary screen, stem cell growth factor project, biochemical, small-molecule microarray, fluorescence 635/667 (AID 1086); settings: higher = more signal;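 further: score merges 667 nm fluorescence with signal-to-noise of each printed compound spot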
[10] = binders of probe aHhip on microarray, primary screen, stem cell growth factor project, biochemical, small-molecule microarray, fluorescence 635/667 (AID 1087); settings: higher = more signal;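 further: score merges spot fluorescence at 667nm with spot signal to noise ratio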

Pro-neuregulin-1, membrane-bound isoform (Homo sapiens), sequence (Q02297 whole entry, looked up, the tested form may be a part, canonical isoform): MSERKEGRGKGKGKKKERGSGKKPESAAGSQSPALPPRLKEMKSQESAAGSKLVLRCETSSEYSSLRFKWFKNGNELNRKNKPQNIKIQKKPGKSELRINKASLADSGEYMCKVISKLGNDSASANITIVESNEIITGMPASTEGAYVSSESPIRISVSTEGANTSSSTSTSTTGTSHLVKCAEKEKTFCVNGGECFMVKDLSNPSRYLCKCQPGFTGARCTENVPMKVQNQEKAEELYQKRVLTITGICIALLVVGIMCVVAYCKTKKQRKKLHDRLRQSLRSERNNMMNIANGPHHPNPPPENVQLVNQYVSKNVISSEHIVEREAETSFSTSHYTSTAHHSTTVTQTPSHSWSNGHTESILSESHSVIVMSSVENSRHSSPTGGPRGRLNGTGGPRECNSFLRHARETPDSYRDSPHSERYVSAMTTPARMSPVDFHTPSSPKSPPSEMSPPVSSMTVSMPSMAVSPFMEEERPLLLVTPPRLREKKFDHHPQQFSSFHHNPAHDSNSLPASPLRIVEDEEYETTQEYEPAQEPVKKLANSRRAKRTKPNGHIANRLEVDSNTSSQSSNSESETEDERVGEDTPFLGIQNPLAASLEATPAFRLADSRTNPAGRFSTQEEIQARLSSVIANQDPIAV
Neurogenic locus notch homolog protein 2 (Homo sapiens), sequence (Q04721 whole entry, looked up, canonical isoform): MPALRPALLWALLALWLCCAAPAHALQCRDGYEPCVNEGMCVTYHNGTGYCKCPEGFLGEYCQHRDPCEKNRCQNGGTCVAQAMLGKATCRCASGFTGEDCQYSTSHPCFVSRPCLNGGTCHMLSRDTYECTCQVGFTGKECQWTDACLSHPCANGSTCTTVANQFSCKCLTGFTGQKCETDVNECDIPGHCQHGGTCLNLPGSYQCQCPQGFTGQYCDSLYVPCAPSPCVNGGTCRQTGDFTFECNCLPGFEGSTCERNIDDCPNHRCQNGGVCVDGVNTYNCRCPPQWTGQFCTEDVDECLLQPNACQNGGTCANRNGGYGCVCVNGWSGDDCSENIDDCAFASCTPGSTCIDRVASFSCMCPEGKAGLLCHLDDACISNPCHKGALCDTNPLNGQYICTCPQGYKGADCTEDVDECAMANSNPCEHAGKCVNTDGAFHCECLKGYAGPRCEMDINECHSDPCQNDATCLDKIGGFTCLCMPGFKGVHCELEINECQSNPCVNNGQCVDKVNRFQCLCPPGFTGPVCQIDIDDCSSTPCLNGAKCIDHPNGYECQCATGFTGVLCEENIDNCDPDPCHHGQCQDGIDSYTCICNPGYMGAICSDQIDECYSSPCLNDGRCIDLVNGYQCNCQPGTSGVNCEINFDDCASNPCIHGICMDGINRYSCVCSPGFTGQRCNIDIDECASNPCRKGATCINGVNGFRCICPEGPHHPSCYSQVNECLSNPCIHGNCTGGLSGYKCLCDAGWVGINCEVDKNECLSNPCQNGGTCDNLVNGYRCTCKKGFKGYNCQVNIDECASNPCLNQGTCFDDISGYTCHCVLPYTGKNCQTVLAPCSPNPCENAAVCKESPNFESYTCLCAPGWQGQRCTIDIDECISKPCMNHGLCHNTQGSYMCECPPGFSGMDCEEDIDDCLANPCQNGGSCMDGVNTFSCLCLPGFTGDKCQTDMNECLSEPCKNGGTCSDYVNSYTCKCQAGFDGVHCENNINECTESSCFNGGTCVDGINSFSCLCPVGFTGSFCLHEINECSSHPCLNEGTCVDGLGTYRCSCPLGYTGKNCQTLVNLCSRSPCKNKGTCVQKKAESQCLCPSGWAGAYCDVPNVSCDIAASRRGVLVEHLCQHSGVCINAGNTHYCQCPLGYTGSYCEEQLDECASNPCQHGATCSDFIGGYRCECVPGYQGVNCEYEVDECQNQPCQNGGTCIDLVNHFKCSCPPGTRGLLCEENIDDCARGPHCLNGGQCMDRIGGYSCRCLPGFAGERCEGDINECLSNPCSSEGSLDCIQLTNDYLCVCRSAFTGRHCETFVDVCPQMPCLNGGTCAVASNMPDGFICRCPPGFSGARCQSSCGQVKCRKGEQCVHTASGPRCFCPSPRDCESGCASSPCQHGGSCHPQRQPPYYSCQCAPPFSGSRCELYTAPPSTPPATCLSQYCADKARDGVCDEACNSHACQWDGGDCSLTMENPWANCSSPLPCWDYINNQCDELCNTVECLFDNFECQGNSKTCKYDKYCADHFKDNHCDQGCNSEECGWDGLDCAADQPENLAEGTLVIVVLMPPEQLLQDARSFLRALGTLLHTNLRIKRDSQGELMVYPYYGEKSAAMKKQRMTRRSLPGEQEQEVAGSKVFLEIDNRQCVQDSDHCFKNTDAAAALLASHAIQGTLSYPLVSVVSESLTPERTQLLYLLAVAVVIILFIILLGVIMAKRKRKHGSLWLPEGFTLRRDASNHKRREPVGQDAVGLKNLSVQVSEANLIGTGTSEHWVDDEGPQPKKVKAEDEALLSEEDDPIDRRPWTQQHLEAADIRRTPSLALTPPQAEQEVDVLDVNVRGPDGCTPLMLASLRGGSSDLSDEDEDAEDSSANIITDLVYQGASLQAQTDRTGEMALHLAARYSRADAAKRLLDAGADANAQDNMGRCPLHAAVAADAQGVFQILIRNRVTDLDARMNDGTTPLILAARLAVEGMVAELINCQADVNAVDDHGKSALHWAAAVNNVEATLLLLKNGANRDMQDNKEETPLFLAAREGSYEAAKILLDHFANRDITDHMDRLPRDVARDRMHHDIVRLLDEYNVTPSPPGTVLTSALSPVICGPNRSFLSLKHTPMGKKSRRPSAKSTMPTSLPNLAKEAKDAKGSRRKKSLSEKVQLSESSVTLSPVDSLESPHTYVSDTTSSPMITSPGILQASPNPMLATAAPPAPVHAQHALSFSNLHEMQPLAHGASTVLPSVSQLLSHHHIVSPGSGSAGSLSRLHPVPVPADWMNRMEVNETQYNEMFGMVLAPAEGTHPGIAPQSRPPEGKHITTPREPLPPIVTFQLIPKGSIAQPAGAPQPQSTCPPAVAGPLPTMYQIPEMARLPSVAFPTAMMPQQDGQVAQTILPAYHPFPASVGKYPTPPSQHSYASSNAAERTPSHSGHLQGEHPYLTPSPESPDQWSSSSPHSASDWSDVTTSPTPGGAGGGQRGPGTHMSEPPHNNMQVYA

In the case of `C=CCOC(=O)[C@H]1[C@@H]2C(=O)O[C@@H](c3ccccc3)[C@@H](c3ccccc3)N2[C@@H](c2ccc(OCCOC(=O)[C@H]3C[C@H]4C(=O)NCC(=O)N4[C@H]3c3ccc(O)cc3)cc2)[C@]12C(=O)Nc1ccc(I)cc12`, the composite z-score [1] is reported as -0.309, the composite z-score [2] is reported as 1.03 and the composite z-score [3] is reported as -0.0867. The composite z-score [4] was 0.202, the composite z-score [5] was 0.636 and the composite z-score [6] was 0.346. For the same compound, the composite z-score [7] was 0.869, the z-score [8] was -1.35 (inactive) and the composite z-score [9] was 0.392. The composite z-score [10] was 0.064.

In the case of `Cc1ccc(S[C@]2(C(=O)NCC(F)(F)F)CC(=O)N(C3CCCCC3)[C@@H]2c2ccc(CO)cc2)cc1`, the composite z-score [1] is reported as 0.169, the composite z-score [2] is reported as 0.148 and the composite z-score [3] is reported as -0.129. For the same compound, the composite z-score [4] was 0.116, the composite z-score [5] was -0.426 and the composite z-score [6] was 1.66. The composite z-score [7] was 0.631, the z-score [8] was -2.21 (inactive) and the composite z-score [9] was 0.387. It also gave a composite z-score [10] of -0.271.

For `COCCOC(=O)N1C(=O)[C@@]2(c3cc(C#CC4(O)CCCCCC4)ccc31)[C@H](c1ccc(OCCO)cc1)N1[C@H](c3ccccc3)[C@H](c3ccccc3)OC(=O)[C@H]1[C@@H]2C(N)=O`, the composite z-score [1] was -0.392, the composite z-score [2] was 0.96 and the composite z-score [3] was 0.014. The composite z-score [4] was 1.05, the composite z-score [5] was 0.96 and the composite z-score [6] was 1.32. For the same compound, the composite z-score [7] was 1.14, the z-score [8] was 0.11 (inactive) and the composite z-score [9] was 0.48. It also gave a composite z-score [10] of -0.0645.

Compound `CCOC(=O)C1=C(C(=O)OCC)N(S(=O)(=O)CC[Si](C)(C)C)[C@H](c2ccccc2)CC1` has a composite z-score [1] of 0.208, a composite z-score [2] of 0.0516 and a composite z-score [3] of -0.0066. For the same compound, the composite z-score [4] was 0.2, the composite z-score [5] was 1.53 and the composite z-score [6] was -0.0059. The composite z-score [7] was 0.884, the z-score [8] was -2.55 (inactive) and the composite z-score [9] was 0.917. For the same compound, the composite z-score [10] was 0.0623.

`COC(=O)[C@@]1(Cc2ccc(OC)cc2)[C@H]2c3cc(C(=O)N(C)C)n(Cc4ccsc4Br)c3C[C@H]2CN1C(=O)c1ccccc1` showed a composite z-score [1] of 0.254, a composite z-score [2] of -0.162 and a composite z-score [3] of 0.336. The composite z-score [4] was 0.752, the composite z-score [5] was 1.64 and the composite z-score [6] was 1.89. For the same compound, the composite z-score [7] was 0.856, the z-score [8] was -0.778 (inactive) and the composite z-score [9] was 0.45. It also gave a composite z-score [10] of 0.239.

In the case of `COC(=O)[C@]1(CO)N=C(c2ccc(OCCCO)cc2)O[C@@H]1c1ccccc1CN=[N+]=[N-]`, the composite z-score [1] is reported as -0.0858, the composite z-score [2] is reported as -0.132 and the composite z-score [3] is reported as -0.155. For the same compound, the composite z-score [4] was -0.546, the composite z-score [5] was -0.663 and the composite z-score [6] was -0.12. The composite z-score [7] was 1.16, the z-score [8] was 1.7 (inactive) and the composite z-score [9] was -0.144. For the same compound, the composite z-score [10] was -0.286.

`COCCCNC(=O)[C@@H]1c2ccccc2C(=O)N(C2CCCCC2)[C@H]1c1ccc(CO)cc1` gave a composite z-score [1] of 0.503, a composite z-score [2] of -0.763 and a composite z-score [3] of -0.105. For the same compound, the composite z-score [4] was -0.564, the composite z-score [5] was -1.03 and the composite z-score [6] was 1.2. For the same compound, the composite z-score [7] was 1.45, the z-score [8] was -0.108 (inactive) and the composite z-score [9] was -0.341. For the same compound, the composite z-score [10] was -0.236.

`[N-]=[N+]=NCc1ccccc1C[C@@]1(C(=O)O)N=C(c2ccc(OCCCO)cc2)O[C@@H]1c1ccccc1CN=[N+]=[N-]` gave a composite z-score [1] of 0.0419, a composite z-score [2] of 1.34 and a composite z-score [3] of -0.01. For the same compound, the composite z-score [4] was 0.556, the composite z-score [5] was 1.17 and the composite z-score [6] was 1.1. The composite z-score [7] was 1.22, the z-score [8] was 2.88 (inactive) and the composite z-score [9] was 0.663. The composite z-score [10] was -0.173.

`CCC[C@@H]1C=C(C(=O)OCC)[C@H](c2ccccc2)N1S(=O)(=O)c1ccc(C)cc1` showed a composite z-score [1] of 0.483, a composite z-score [2] of 0.379 and a composite z-score [3] of 0.137. It also gave a composite z-score [4] of 0.88, a composite z-score [5] of 1.66 and a composite z-score [6] of 1.09. The composite z-score [7] was 1.06, the z-score [8] was -1.56 (inactive) and the composite z-score [9] was 1.2. For the same compound, the composite z-score [10] was -0.105.

`CCCCN1CC=CC23O[C@@H]4C=CCOC(=O)[C@@H]4[C@H]2C(=O)N(CCO)[C@@H]3C1=O` (stereo not given in full) showed a composite z-score [1] of 1.37, a composite z-score [2] of 0.0339 and a composite z-score [3] of -0.168. It also gave a composite z-score [4] of -1.03, a composite z-score [5] of -1.39 and a composite z-score [6] of 0.332. For the same compound, the composite z-score [7] was 0.695, the z-score [8] was 0.432 (inactive) and the composite z-score [9] was -0.657. For the same compound, the composite z-score [10] was -0.0645.

For `CCOC(=O)C[C@H]1[C@H](OC(=O)c2ccc(C(=O)c3ccccc3)cc2)[C@@H](NC(=O)c2ccc3ccccc3c2)c2cc(OCCCO)ccc2N1C(=O)c1ccc2ccccc2n1`, the composite z-score [1] was -0.432, the composite z-score [2] was 0.761 and the composite z-score [3] was -0.101. For the same compound, the composite z-score [4] was 0.746, the composite z-score [5] was 0.5 and the composite z-score [6] was 0.43. The composite z-score [7] was 0.53, the z-score [8] was 0.476 (inactive) and the composite z-score [9] was 0.392. It also gave a composite z-score [10] of -0.151.

`[N-]=[N+]=NCc1ccccc1[C@@H]1OC(c2ccc(OCCCO)cc2)=N[C@]1(Cc1ccccc1)C(=O)NCc1ccccc1` showed a composite z-score [1] of -0.158, a composite z-score [2] of -0.649 and a composite z-score [3] of 0.227. The composite z-score [4] was 0.22, the composite z-score [5] was 1.3 and the composite z-score [6] was 1.56. For the same compound, the composite z-score [7] was 0.744, the z-score [8] was -2.16 (inactive) and the composite z-score [9] was 0.846. It also gave a composite z-score [10] of 0.0373.

Compound `C/C=C/CN(C(=O)C#Cc1ccccc1)[C@H](CO[Si](C)(C)C(C)(C)C)c1ccccc1` has a composite z-score [1] of 0.15, a composite z-score [2] of 0.183 and a composite z-score [3] of -0.237. The composite z-score [4] was -0.77, the composite z-score [5] was -1.58 and the composite z-score [6] was -0.339. For the same compound, the composite z-score [7] was -0.164, the z-score [8] was -3.24 (inactive) and the composite z-score [9] was -0.967. The composite z-score [10] was -0.435.

Compound `COCCOC(=O)N1C(=O)[C@@]2(c3cc(C#CC4(O)CCCCCC4)ccc31)[C@H](C(=O)NC[C@H](O)c1ccccc1)[C@H]1C(=O)O[C@H](c3ccccc3)[C@H](c3ccccc3)N1[C@@H]2c1ccc(O)cc1` has a composite z-score [1] of -0.0443, a composite z-score [2] of 0.224 and a composite z-score [3] of -0.0193. The composite z-score [4] was 1, the composite z-score [5] was 0.496 and the composite z-score [6] was 0.802. The composite z-score [7] was 1.28, the z-score [8] was -0.0865 (inactive) and the composite z-score [9] was 0.153. It also gave a composite z-score [10] of 0.176.

`C=C(/C(=C/C[C@@H](OC(C)=O)c1ccccc1OCCO)c1cc(C(=O)OC)ccc1OC)C(C)C` gave a composite z-score [1] of -0.101, a composite z-score [2] of 0.179 and a composite z-score [3] of -0.049. For the same compound, the composite z-score [4] was 0.643, the composite z-score [5] was 0.632 and the composite z-score [6] was 0.685. For the same compound, the composite z-score [7] was 0.5, the z-score [8] was 0.178 (inactive) and the composite z-score [9] was -0.145. For the same compound, the composite z-score [10] was -0.312.

`CC(C)CNC(=O)[C@@H]1c2ccccc2C(=O)N(C(C)C)[C@H]1c1ccc(CO)cc1` showed a composite z-score [1] of 0.172, a composite z-score [2] of -0.0466 and a composite z-score [3] of -0.138. It also gave a composite z-score [4] of -0.466, a composite z-score [5] of -0.811 and a composite z-score [6] of -0.566. The composite z-score [7] was 1.41, the z-score [8] was -0.981 (inactive) and the composite z-score [9] was -0.117. It also gave a composite z-score [10] of -0.261.
